Data as given in PubChem BioAssay (NCATS).
Inconclusive results are not listed. A number with no mark means an inactive call. Calls of active or inactive are those of the source. Calls come from the whole dose curve; as a rule, active = well fitted inhibition curve with a large enough effect; inconclusive = small, poorly fitted or top-dose-only effect; inactive = flat fitted curve, though single readings scatter.

Test system: JCK
Experiment: qHTS profiling for inhibitors of Plasmodium falciparum proliferation (AID 504749); note: nearly all actives have a fitted effect of over 60% in size;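 for activity, negative = inhibition: 0% = DMSO vehicle and full inhibition = artemisinin control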
Details: P. falciparum in erythrocytes, SYBR Green DNA, 72 h; series mostly up to 28.7 µM; activity, negative = inhibition: at the top concentration
Method in brief: (§1)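 P. falciparum-infected erythrocytes (0.3% parasitemia, 2.5% hematocrit) incubated with compound 72 h at 37 C, 5% CO2. Parasite DNA detected by SYBR Green after lysis, overnight at room temperature; normalised to 0.29 uM artemisinin and DMSO.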
Potency is the fitted concentration of half-maximal effect.

| SMILES | activity, negative = inhibition | Potency |
| --- | --- | --- |
| O=C(CN1CCN(Cc2ccc3c(c2)OCO3)CC1)N1c2ccccc2Sc2ccccc21 | -14.4% |  |
| CCC(CC)(CC(=O)Nc1cccc(/C=C/c2nc(C3CCC3)cs2)c1)C(=O)O | -14% |  |
| COc1ccc(C(=O)c2ccccc2)c(O)c1 | -6.92% |  |
| COc1cc(O)c(C(=O)c2ccccc2)cc1S(=O)(=O)O | -22.6% |  |
| C#C[C@]1(OC(C)=O)CC[C@H]2[C@@H]3CCC4=C/C(=N/O)CC[C@@H]4[C@H]3CC[C@@]21CC | 4.94% |  |
| CN1CCC(OC(c2ccccc2)c2ccccc2)CC1 | -14.5% [at 12.8 µM] |  |
| Cc1cccc(C)c1NC(=O)CN1CCCCCC1 | -28.4% |  |
| CCOC(=O)Nc1ccc2c(c1)N(C(=O)CCN1CCOCC1)c1ccccc1S2 | 8.14% [at 12.8 µM] |  |
| Cc1cc2c(OCC(CNC(C)(C)C)OC(=O)c3ccccc3)cccc2[nH]1 (stereo unspecified) | -11.8% |  |
| CCc1ccc(C(=O)C(C)CN2CCCCC2)cc1 (stereo unspecified) | -4.37% |  |
| CCC(C(=O)OCCOCCN(CC)CC)c1ccccc1 (stereo unspecified) | -4.43% |  |
| CN(C)CCN1C(=O)c2ccccc2N(C)c2ccccc21 | -26.5% |  |
| CC(=O)NCCCCCC(=O)O | 5.23% |  |
| O=C(NC1CCN(CCc2c[nH]c3ccccc23)CC1)c1ccccc1 | -10% |  |
| CCOc1ccccc1OCCN[C@H](C)Cc1ccc(OC)c(S(N)(=O)=O)c1 | -6.16% |  |
| NC(=O)C1(N2CCCCC2)CCN(CCCC(=O)c2ccc(F)cc2)CC1 | -0.0619% |  |
| Cc1ncc(CO)c(C=O)c1O | 22.3% |  |

| SMILES | activity, negative = inhibition | Potency |
| --- | --- | --- |
| CC(=O)O[C@H]1C[C@@H]2CC[C@@H]3[C@H](CC[C@@]4(C)[C@H]3C[C@H]([N+]3(C)CCCCC3)[C@@H]4OC(C)=O)[C@@]2(C)C[C@@H]1N1CCCCC1 | -10.4% |  |
| CC[N+](C)(CC)CCOC(=O)C(O)(c1ccccc1)C1CCCCC1 (stereo unspecified) | -5.4% |  |
| COc1cc([C@H]2Oc3cc([C@H]4Oc5cc(O)cc(O)c5C(=O)[C@@H]4O)ccc3O[C@@H]2CO)ccc1O | 9.65% |  |
| CO[C@]12C[C@@H](COC(=O)c3cncc(Br)c3)CN(C)[C@@H]1Cc1cn(C)c3cccc2c13 | -29.5% |  |
| CN1CCN(C2=Nc3ccccc3Sc3ccc(Cl)cc32)CC1 | -21.6% |  |
| CCNC(=O)NCc1cccc(Cl)c1 | 2.44% |  |
| Cc1ccc2c(Br)cc(Br)c(O)c2n1 |  | 10 µM (active) |
| O=[N+]([O-])c1cccc(S(=O)(=O)NCCNS(=O)(=O)c2cccc([N+](=O)[O-])c2)c1 | -17% |  |
| CC(C)[N+](C)(C)CC(O)COc1cccc2ccccc12 (stereo unspecified) | -23.5% |  |
| C[N+]1(C)CCC(=C(c2ccccc2)c2ccccc2)CC1 | 5.53% [at 12.8 µM] |  |
| NCc1ccccc1Sc1ccccc1CO | -4.66% |  |
| OC[C@H]1O[C@@H]2O[C@H]3[C@H](O)[C@@H](O)[C@@H](O[C@H]4[C@H](O)[C@@H](O)[C@@H](O[C@H]5[C@H](O)[C@@H](O)[C@@H](O[C@H]6[C@H](O)[C@@H](O)[C@@H](O[C@H]7[C@H](O)[C@@H](O)[C@@H](O[C@H]8[C@H](O)[C@@H](O)[C@@H](O[C@H]1[C@H](O)[C@H]2O)O[C@@H]8CO)O[C@@H]7CO)O[C@@H]6CO)O[C@@H]5CO)O[C@@H]4CO)O[C@@H]3CO | 12.6% |  |
| COC(=O)C(c1ccccc1Cl)N1CCc2sccc2C1 (stereo unspecified) | -7.82% |  |
| CCCCCCCCCCCCOCCOCCOCCOCCOCCOCCOCCOCCOCCO | -0.324% |  |
| CC(C)=CCOc1ccc(/C=C/C(=O)c2ccc(OCC=C(C)C)cc2OCC(=O)O)cc1 | 1.64% |  |
| CN1CCN(C2=Nc3cc(F)ccc3Cc3ccccc32)CC1 | -6.79% |  |
| CC(=O)O[C@]1(C(C)=O)CC[C@H]2[C@@H]3C=C(Cl)C4=CC(=O)CC[C@]4(C)[C@H]3CC[C@@]21C | -14.9% |  |

Test system: N140
Experiment: as above
Details: P. falciparum in erythrocytes, SYBR Green DNA, 72 h; series mostly up to 28.7 µM; activity, negative = inhibition: at the top concentration
Method in brief: as §1

| SMILES | activity, negative = inhibition | Potency |
| --- | --- | --- |
| CCC(CC)(CC(=O)Nc1cccc(/C=C/c2nc(C3CCC3)cs2)c1)C(=O)O | -25% |  |
| C#C[C@]1(OC(C)=O)CC[C@H]2[C@@H]3CCC4=C/C(=N/O)CC[C@@H]4[C@H]3CC[C@@]21CC | 13.8% |  |
| Cc1cccc(C)c1NC(=O)CN1CCCCCC1 | 2.76% |  |
| CCOC(=O)Nc1ccc2c(c1)N(C(=O)CCN1CCOCC1)c1ccccc1S2 | -1.2% [at 12.8 µM] |  |
| CCc1ccc(C(=O)C(C)CN2CCCCC2)cc1 (stereo unspecified) | -9.17% |  |
| CCC(C(=O)OCCOCCN(CC)CC)c1ccccc1 (stereo unspecified) | -23.4% |  |
| Oc1ccc(Cl)cc1Cc1cc(Cl)ccc1O |  | 11.2 µM (active) |
| CC(=O)NCCCCCC(=O)O | 4.96% |  |
| O=C(NC1CCN(CCc2c[nH]c3ccccc23)CC1)c1ccccc1 | -19.3% |  |
| CCOc1ccccc1OCCN[C@H](C)Cc1ccc(OC)c(S(N)(=O)=O)c1 | 5.63% |  |
| CCN(CC)CCOC(=O)C1(c2ccccc2)CCCC1 | -74.8% |  |
| NC(=O)C1(N2CCCCC2)CCN(CCCC(=O)c2ccc(F)cc2)CC1 | -24.6% |  |
| Cc1ncc(CO)c(C=O)c1O | 4% |  |
| CC(=O)O[C@H]1C[C@@H]2CC[C@@H]3[C@H](CC[C@@]4(C)[C@H]3C[C@H]([N+]3(C)CCCCC3)[C@@H]4OC(C)=O)[C@@]2(C)C[C@@H]1N1CCCCC1 | -16.4% |  |
| CC[N+](C)(CC)CCOC(=O)C(O)(c1ccccc1)C1CCCCC1 (stereo unspecified) | -14.7% |  |
| CCNC(=O)NCc1cccc(Cl)c1 | 5.19% |  |
| Cc1ccc2c(Br)cc(Br)c(O)c2n1 |  | 10 µM (active) |
| O=[N+]([O-])c1cccc(S(=O)(=O)NCCNS(=O)(=O)c2cccc([N+](=O)[O-])c2)c1 | -5.58% |  |
| CC(C)[N+](C)(C)CC(O)COc1cccc2ccccc12 (stereo unspecified) | -27.2% |  |
| C[N+]1(C)CCC(=C(c2ccccc2)c2ccccc2)CC1 | -16.7% [at 12.8 µM] |  |
| OC[C@H]1O[C@@H]2O[C@H]3[C@H](O)[C@@H](O)[C@@H](O[C@H]4[C@H](O)[C@@H](O)[C@@H](O[C@H]5[C@H](O)[C@@H](O)[C@@H](O[C@H]6[C@H](O)[C@@H](O)[C@@H](O[C@H]7[C@H](O)[C@@H](O)[C@@H](O[C@H]8[C@H](O)[C@@H](O)[C@@H](O[C@H]1[C@H](O)[C@H]2O)O[C@@H]8CO)O[C@@H]7CO)O[C@@H]6CO)O[C@@H]5CO)O[C@@H]4CO)O[C@@H]3CO | 8.49% |  |
| CC(C)=CCOc1ccc(/C=C/C(=O)c2ccc(OCC=C(C)C)cc2OCC(=O)O)cc1 | 6.51% |  |
